Reference: the supplement of paper PMC13380429

The molecules below were run on Vero E6 infected with SARS-CoV-2 (assay: inhibition of SARS-CoV-2 cytopathic effect; higher = more antiviral protection, active = above 15). Settings: 833.33 nM; 48 h.

Compound	inhibition of SARS-CoV-2 cytopathic effect
Cc1cc(C(=O)O)sc1C(N)C(=O)O (stereo not drawn)	1.06% (inactive)
NC(=O)C(c1ccccc1)(c1ccc(F)cc1)c1ccc(F)cc1 [senicapoc]	0.14% (inactive)
CCOc1c2c(c(OCC)c3ccccc13)C(=O)N(c1ccc(CC(=O)NS(=O)(=O)c3ccccc3)cc1)C2	-1.03% (inactive)
COc1c(O)cc2c(c1O)[C@@H]1O[C@H](CO)[C@@H](O)[C@H](O)[C@H]1OC2=O [bergenin]	0.39% (inactive)
O=C(O)c1cc(/N=N/c2ccc(O)c(C(=O)O)c2)ccc1O [olsalazine]	2.78% (inactive)
O=C(Cc1ccc(-c2ccccc2)cc1)Nc1ccccn1 [difenpiramide]	6.97% (inactive)
Nc1nc(N)c(N=O)c(OCC2CCCCC2)n1	5.81% (inactive)
CC(C)N(CC[C@H](c1ccccc1)c1cc(CO)ccc1O)C(C)C [5-hydroxymethyl-tolterodine]	2.8% (inactive)
CCn1c(=O)c2c(nc(/C=C/c3ccc(OC)c(OC)c3)n2C)n(CC)c1=O [istradefylline]	-0.33% (inactive)
Cc1cccc(N(C)C(=S)Oc2ccc3ccccc3c2)c1 [tolnaftate]	1.03% (inactive)
CCOC(=O)c1ccc(NC2CCCCC2)c(N)c1 [ferrostatin-1]	2.6% (inactive)
COc1cccc(C=NCCN=Cc2cccc(OC)c2[O-])c1[O-].[Cl-].[Mn+3]	1.11% (inactive)
COc1ccc(-c2oc3cc(OC)ccc3c2C(=O)c2ccc(C#N)cc2)cc1	-3.9% (inactive)
CC1(C)S[C@@H]2[C@H](NC(=O)COc3ccccc3)C(=O)N2[C@H]1C(=O)O [penicillin-v-potassium]	1.76% (inactive)
O=C(O)c1cccnc1C(=O)O [quinolinic-acid]	-1.65% (inactive)
CCOC(=O)c1ccc(OC(=O)CCCCCNC(=N)N)cc1 [gabexate]	3.6% (inactive)
CCOc1ccc2ccccc2c1C(=O)N[C@@H]1C(=O)N2[C@@H]1SC(C)(C)[C@@H]2C(=O)O [nafcillin]	-1.73% (inactive)
COc1ccc(CNC(=O)c2sc3nc(C)cc(C)c3c2N)cc1	2.96% (inactive)

Same assay, conditions: 10000 nM; 48 h

Compound	inhibition of SARS-CoV-2 cytopathic effect
C[C@@H]1Cc2c([nH]c3ccccc23)[C@@H](c2c(F)cc(/C=C/C(=O)O)cc2F)N1CC(C)(C)F	-3.78% (inactive)
NS(=O)(=O)c1cc2c(cc1Cl)N=CNS2(=O)=O [chlorothiazide]	-0.76% (inactive)
CC(C)[C@H]1c2ccc(F)cc2CC[C@@]1(CCN(C)CCCc1nc2ccccc2[nH]1)OC(=O)C1CC1	-19.3% (inactive)
CCCCc1ccc2[nH]c(NC(=O)OC)nc2c1 [parbendazole]	-1.63% (inactive)
CC[C@@H](CO)NC(=O)[C@@H]1C=C2c3cccc4[nH]cc(c34)C[C@H]2N(C)C1 [methylergometrine]	0% (inactive)
CC(C)N[C@H]1CCn2c(=O)[nH]c3cccc(c32)[C@@H]1O [zilpaterol]	-2.51% (inactive)
CCOC(=O)Nc1nc2ccccc2[nH]1 [lobendazole]	-11.2% (inactive)
CN(C)c1ccccc1CN1CCCN(Cc2ccccc2N(C)C)C1c1ccncc1	21% (active)
CN1C(=O)N(C)C2C1N(C)C(=O)N2C (stereo not drawn) [mebicar]	-2.18% (inactive)
CC(=O)Oc1ccccc1C(=O)O [aspirin]	-12.8% (inactive)
Cc1c(C(=O)NN2CCCCC2)nn(-c2ccc(Cl)cc2Cl)c1-c1ccc(Cl)cc1 [rimonabant]	-3.44% (inactive)
CS(=O)(=O)Nc1ccc([N+](=O)[O-])cc1Oc1ccccc1 [nimesulide]	2.92% (inactive)
O=c1nc2ccccc2c2n1CC(CN1CCN(c3ccccc3)CC1)N2 (stereo not drawn)	5.46% (inactive)
COc1cc(Cc2cnc(N)nc2N)cc(OC)c1OC [trimethoprim]	2.04% (inactive)
CN1[C@@H]2C[C@@H](O)C[C@H]1[C@@H]1O[C@@H]12 [scopine]	-0.8% (inactive)
C=CCNc1ncnc2ccc(Br)cc12	0.96% (inactive)
COc1ccc2cc(C(C)C(=O)Oc3ccc(C(N)=S)cc3)ccc2c1 (stereo not drawn)	4.55% (inactive)
CN[C@H](CC(C)C)C(=O)N[C@H]1C(=O)N[C@@H](CC(N)=O)C(=O)N[C@H]2C(=O)N[C@H]3C(=O)N[C@H](C(=O)N[C@H](C(=O)O)c4cc(O)cc(O)c4-c4cc3ccc4O)[C@H](O[C@H]3C[C@](C)(N)[C@@H](O)[C@H](C)O3)c3ccc(c(Cl)c3)Oc3cc2cc(c3O[C@@H]2O[C@H](CO)[C@@H](O)[C@H](O)[C@H]2O[C@H]2C[C@](C)(NCc3ccc(-c4ccc(Cl)cc4)cc3)[C@@H](O)[C@H](C)O2)Oc2ccc(cc2Cl)[C@H]1O [oritavancin]	0.93% (inactive)
N=C(N)c1ccc(/N=N/Nc2ccc(C(=N)N)cc2)cc1 [diminazene-aceturate]	2.42% (inactive)
C=CC[N+]1([C@H]2C[C@H]3[C@@H]4CC[C@H]5C[C@H](O)[C@@H](N6CCOCC6)C[C@]5(C)[C@H]4CC[C@]3(C)[C@H]2OC(C)=O)CCCC1	0.75% (inactive)

Compound	inhibition of SARS-CoV-2 cytopathic effect
C[C@H]1[C@H](C)CC[C@]2(C(=O)O)CC[C@]3(C)C(=CC[C@@H]4[C@@]5(C)C[C@@H](O)[C@H](O)[C@@](C)(CO)[C@@H]5CC[C@]43C)[C@H]12 [asiatic-acid]	-3.69% (inactive)
Nn1cnc2cc3ccccc3cc2c1=O [centazolone]	0.93% (inactive)
Cc1cc(C(=O)O)sc1C(N)C(=O)O (stereo not drawn)	-0.02% (inactive)
NC(=O)C(c1ccccc1)(c1ccc(F)cc1)c1ccc(F)cc1 [senicapoc]	-0.54% (inactive)
CCOc1c2c(c(OCC)c3ccccc13)C(=O)N(c1ccc(CC(=O)NS(=O)(=O)c3ccccc3)cc1)C2	0.05% (inactive)
COc1c(O)cc2c(c1O)[C@@H]1O[C@H](CO)[C@@H](O)[C@H](O)[C@H]1OC2=O [bergenin]	-1.22% (inactive)
O=C(O)c1cc(/N=N/c2ccc(O)c(C(=O)O)c2)ccc1O [olsalazine]	1.21% (inactive)
O=C(Cc1ccc(-c2ccccc2)cc1)Nc1ccccn1 [difenpiramide]	14.8% (inactive)
Nc1nc(N)c(N=O)c(OCC2CCCCC2)n1	18.5% (active)
CC(C)N(CC[C@H](c1ccccc1)c1cc(CO)ccc1O)C(C)C [5-hydroxymethyl-tolterodine]	-3.28% (inactive)
CCn1c(=O)c2c(nc(/C=C/c3ccc(OC)c(OC)c3)n2C)n(CC)c1=O [istradefylline]	2.33% (inactive)
Cc1cccc(N(C)C(=S)Oc2ccc3ccccc3c2)c1 [tolnaftate]	3.31% (inactive)
CCOC(=O)c1ccc(NC2CCCCC2)c(N)c1 [ferrostatin-1]	2.1% (inactive)
COc1cccc(C=NCCN=Cc2cccc(OC)c2[O-])c1[O-].[Cl-].[Mn+3]	14.1% (inactive)
COc1ccc(-c2oc3cc(OC)ccc3c2C(=O)c2ccc(C#N)cc2)cc1	1.7% (inactive)
CC1(C)S[C@@H]2[C@H](NC(=O)COc3ccccc3)C(=O)N2[C@H]1C(=O)O [penicillin-v-potassium]	0.08% (inactive)
O=C(O)c1cccnc1C(=O)O [quinolinic-acid]	-4.35% (inactive)
CCOC(=O)c1ccc(OC(=O)CCCCCNC(=N)N)cc1 [gabexate]	3.31% (inactive)
CCOc1ccc2ccccc2c1C(=O)N[C@@H]1C(=O)N2[C@@H]1SC(C)(C)[C@@H]2C(=O)O [nafcillin]	-0.95% (inactive)
COc1ccc(CNC(=O)c2sc3nc(C)cc(C)c3c2N)cc1	2.28% (inactive)
